PubChem BioAssay AID540321 (Johns Hopkins Ion Channel Center, 2011)
The source made the active and inactive calls.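 Rule for the calls: active = Inhibition of the Kir2.1 potassium channel over 30% at some tested dose, plus a fitted dose response curve; inactive = no Kir2.1 inhibition at any dose, or no curve fitted.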

Target: Inward rectifier potassium channel 2 (Mus musculus) (UniProt P35561)
Experiment: off-target blockade of inward rectifier Kir2.1 – cell-based, FluxOR thallium flux, CRC round 2, selectivity assay for KCNK9 inhibitor project, SAR follow-up (AID 540321)

Sequence of Inward rectifier potassium channel 2 (Mus musculus) (P35561 whole entry, looked up): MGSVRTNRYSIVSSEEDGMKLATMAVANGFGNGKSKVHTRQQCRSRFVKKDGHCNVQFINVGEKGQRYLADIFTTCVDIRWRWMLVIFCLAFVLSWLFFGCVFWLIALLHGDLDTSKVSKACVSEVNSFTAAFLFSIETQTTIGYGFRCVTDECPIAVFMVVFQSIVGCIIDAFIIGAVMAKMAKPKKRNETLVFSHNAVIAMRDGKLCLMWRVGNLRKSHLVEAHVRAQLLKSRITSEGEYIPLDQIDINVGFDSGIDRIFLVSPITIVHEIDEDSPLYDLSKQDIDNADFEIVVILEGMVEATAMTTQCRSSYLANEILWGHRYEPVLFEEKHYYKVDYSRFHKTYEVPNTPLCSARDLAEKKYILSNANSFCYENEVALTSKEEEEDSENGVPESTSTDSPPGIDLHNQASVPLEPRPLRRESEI

Compound	outcome
O=C(Nc1cccc(NC(=O)c2ccc(Cl)cc2)c1)c1ccccc1	inactive
CN(C)c1ccc(C(=O)Nc2cccc(NC(=O)c3ccccc3)c2)cc1	inactive
CC(C1CC2CCC1C2)n1c(-c2ccccc2Cl)n[nH]c1=S (stereo not given)	inactive
CCOc1ccccc1NC(=O)c1cccc(NC(=O)c2cccc(C(F)(F)F)c2)c1	inactive
CCOc1ccccc1C(=O)Nc1cccc(NC(=O)c2cccc(C)c2)c1	inactive
O=C(Nc1cccc(NC(=O)c2ccccc2C(F)(F)F)c1)c1ccccc1	inactive
Cc1cccc(C(=O)Nc2cccc(NC(=O)c3ccc(N(C)C)cc3)c2)c1	inactive
CC(C1CC2CCC1C2)n1c(-c2ccccc2)n[nH]c1=S (stereo not given)	inactive
S=c1[nH]nc(-c2ccco2)n1CC1CCCCC1	inactive
Cc1cccc(C(=O)Nc2cccc(NC(=O)c3ccccc3OCC(C)C)c2)c1	inactive
CC(c1ccccc1)n1c(-c2ccco2)n[nH]c1=S (stereo not given)	inactive
COc1ccccc1NC(=O)c1cccc(NC(=O)c2ccccc2C(F)(F)F)c1	inactive
O=C(Nc1cccc(NC(=O)c2ccccc2Cl)c1)c1ccccc1	inactive
O=C(Nc1cccc(NC(=O)c2cccc(Cl)c2)c1)c1ccccc1	inactive
CCOc1ccccc1NC(=O)c1cccc(NC(=O)c2ccccc2C(F)(F)F)c1	inactive
CCOc1ccccc1NC(=O)c1cccc(NC(=O)CC2CCCCC2)c1	inactive
CCOc1ccccc1NC(=O)c1cccc(NC(=O)C2CCCCC2)c1	inactive
Cc1cccc(C(=O)Nc2cccc(NC(=O)c3cccc(C(F)(F)F)c3)c2)c1	inactive

Compound	outcome
Cc1ccccc1-c1n[nH]c(=S)n1C(C)C1CC2CCC1C2 (stereo not given)	inactive
CCOc1cccc(NC(=O)c2cccc(NC(=O)C3CCCC3)c2)c1	inactive
COc1ccccc1C(=O)Nc1cccc(NC(=O)c2cccc(C)c2)c1	inactive
CC(c1ccco1)n1c(-c2ccoc2)n[nH]c1=S (stereo not given)	inactive
COc1ccccc1NC(=O)c1cccc(NC(=O)CC2CCCC2)c1	inactive
O=C(Nc1cccc(NC(=O)c2ccc(F)cc2)c1)c1ccccc1	inactive
O=C(Nc1cccc(NC(=O)c2ccoc2)c1)c1ccccc1	inactive
O=C(Nc1cccc(NC(=O)c2cccs2)c1)c1ccccc1	inactive
Cc1cccc(C(=O)Nc2cccc(NC(=O)c3cccs3)c2)c1	inactive
CCOc1ccccc1NC(=O)c1cccc(NC(=O)c2cccc(C)c2)c1	inactive
COc1ccc(-c2n[nH]c(=S)n2C(C)C2CC3CCC2C3)cc1 (stereo not given)	inactive
COc1ccc(C(=O)Nc2cccc(NC(=O)c3cccc(C)c3)c2)cc1	inactive
CC(C1CC2CCC1C2)n1c(-c2ccco2)n[nH]c1=S (stereo not given)	inactive
COc1ccccc1C(=O)Nc1cccc(NC(=O)c2ccccc2OC)c1	inactive
O=C(Nc1cccc(NC(=O)c2ccccc2)c1)c1ccccc1	inactive
COc1ccccc1C(=O)Nc1cccc(NC(=O)c2ccccc2OC(F)(F)F)c1	inactive
CCOc1ccccc1C(=O)Nc1cccc(NC(=O)C2CCCC2)c1	inactive
